{"source": "PubChem BioAssay AID602256", "about": "(National Center for Advancing Translational Sciences (NCATS), 2012)", "note": "Records with an inconclusive call do not appear. Unmarked numbers belong to inactive results. Calls of active or inactive are those of the source. Calls follow the shape of the dose curve; as a rule, active = well fitted curve in the direction sought with a large enough effect; inconclusive = small, poorly fitted or top-dose-only effect, or another doubt; inactive = no such curve, though single readings can be large or run the other way.", "data": [{"target": "Relaxin receptor 1 (Homo sapiens) (UniProt Q9HBX9)", "sequence (Q9HBX9 whole entry, looked up)": "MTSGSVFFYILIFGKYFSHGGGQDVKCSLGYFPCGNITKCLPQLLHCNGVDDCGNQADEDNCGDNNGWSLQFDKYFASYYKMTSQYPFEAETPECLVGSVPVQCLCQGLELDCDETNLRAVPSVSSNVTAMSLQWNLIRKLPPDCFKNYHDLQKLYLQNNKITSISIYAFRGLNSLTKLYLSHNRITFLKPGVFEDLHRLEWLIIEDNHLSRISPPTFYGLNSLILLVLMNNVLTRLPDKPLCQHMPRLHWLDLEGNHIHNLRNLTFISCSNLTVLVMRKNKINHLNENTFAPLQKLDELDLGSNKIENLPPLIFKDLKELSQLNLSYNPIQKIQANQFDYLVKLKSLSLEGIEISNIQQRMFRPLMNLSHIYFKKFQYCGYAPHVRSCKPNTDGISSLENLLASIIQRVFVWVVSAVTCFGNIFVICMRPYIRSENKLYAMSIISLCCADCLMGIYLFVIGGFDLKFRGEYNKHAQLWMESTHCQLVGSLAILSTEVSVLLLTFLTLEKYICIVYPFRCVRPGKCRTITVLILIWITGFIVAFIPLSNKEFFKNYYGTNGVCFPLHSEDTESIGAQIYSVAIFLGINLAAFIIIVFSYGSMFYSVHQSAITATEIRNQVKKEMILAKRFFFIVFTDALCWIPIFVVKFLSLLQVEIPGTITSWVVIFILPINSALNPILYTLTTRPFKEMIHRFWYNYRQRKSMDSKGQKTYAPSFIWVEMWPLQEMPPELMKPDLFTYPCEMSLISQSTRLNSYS", "test": "qHTS Assay for Agonists of the Relaxin Receptor RXFP1: RXFP1 SAR", "conditions": "HEK293T-RXFP1 cAMP TR-FRET, 30 min; efficacy: active compounds read high", "source_text": "The relaxin hormone is involved in the variety of biological functions in normal tissues and diseases. The role of relaxin is well-established in female reproduction and parturition, mammary gland and endometrial development, maintenance of myometrial quiescence during pregnancy. Relaxin signaling through its G protein-coupled receptor (GPCR) RXFP1 results in ECM remodeling through regulation of collagen deposition, cell invasiveness, proliferation and overall tissue homeostasis. […] Recombinant human relaxin (rhRlx) is currently being tested in clinical trials as a protective agent in congestive heart failure, in treating severe preeclampsia, and as an anti-fibrotic agent in systemic sclerosis. Upon relaxin binding RXFP1 activation leads to the activation of adenylate cyclase (AC) via Gs. cAMP will activate PKA, which phosphorylates many signaling proteins. Thus, detection of cAMP increase is an easy and reliable indication of relaxin receptor activation. To screen for agonists of the relaxin receptor, a HEK293T cell line stably transfected with RXFP1 was used. RXFP1 activation was assayed by changes in cAMP levels as detected with a time-resolved fluorescence energy transfer (TR-FRET) cAMP detection kit. NIH Chemical Genomics Center [NCGC] NIH Molecular Libraries Probe Production Centers Network [MLPCN] MLPCN Grant: R03 MH085705-01A1 Assay Submitter (PI): Alexander Agoulnik\nThis is a cell-based assay for cAMP second messenger response to screen for agonists of the RXFP1 receptor. The assay was conducted in the presence of a PDE4 inhibitor (Ro 20174). The cells were lysed and the cAMP levels were measured with a TR-FRET cAMP kit. Presence of cAMP in the cell lysate disrupts binding between the cryptate-labeled anti-cAMP and d2-labeled cAMP pair, leading to a decrease in the TR-FRET signal. Data were normalized to the controls for basal activity (buffer only) and 100% activity (29 nM porcine relaxin). The EC50 values were determined from concentration-response data modeled with the standard Hill equation 1536-well assay protocol for the HEK293 RXFP1 cAMP assay: (1) Add 3 ul HEK293 RXFP1 cell culture. 2000 cells/well in DMEM/F12, 10% FBS, 1x Pen/Strep (dispensed offline with MultiDrop Combi). (2) Incubate 16-24 hr at 37C, 5% CO2. (3) Add 1 ul 400uM Ro20174 in DPBS, 0.05% BSA, 0.005% Tween 20. (3) Add 23 nl compounds in DMSO solution. Final concentration was 0.5 - 58 uM. (4) Incubate 30 min at 37C, 5% CO2. (5) Add 1 ul cAMP-d2 in lysis buffer (HTRF cAMP HiRange kit, CisBio). (6) Add 1 ul anti-cAMP antibody-cryptate in lysis buffer (HTRF cAMP HiRange kit, CisBio). (7) Incubate 30 min at room temperature. (6) Detect the assay plate in a ViewLux plate reader (PerkinElmer) with Ex=320 nm, Em1=615 nm and Em2=665 nm. Keywords: relaxin, RXFP1, RXFP2, G-protein coupled receptor, cAMP, agonist, high throughput screening, MLSMR, MLSCN, NIH Roadmap, qHTS and NCGC", "units": {"efficacy": "%"}, "values": [{"smiles": "O=C(Nc1cccc(C(F)(F)F)c1)c1ccccc1NC(=O)C1CC1", "Potency": "8380 nM (active)"}, {"smiles": "O=C(Nc1cccc(S(=O)(=O)C(F)(F)F)c1)c1ccccc1NC(=O)C1CCCCC1", "Potency": "1060 nM (active)"}, {"smiles": "CCCCOc1ccccc1C(=O)Nc1ccccc1C(=O)Nc1cccc(S(=O)(=O)C(F)(F)F)c1", "Potency": "47.1 nM (active)"}, {"smiles": "O=C(Nc1cccc(F)c1)c1ccccc1NC(=O)C1CCCCC1", "Potency": "13300 nM (active)"}, {"smiles": "O=C(NCc1cccc(C(F)(F)F)c1)c1ccccc1NC(=O)C1CCCCC1", "efficacy": 4.71}, {"smiles": "COc1ccccc1C(=O)N(C)c1ccccc1C(=O)Nc1cccc(C(F)(F)F)c1", "efficacy": -2.4}, {"smiles": "COc1ccc(C(=O)Nc2ccccc2C(=O)Nc2cccc(C(F)(F)F)c2)cc1", "Potency": "9400 nM (active)"}, {"smiles": "COc1ccccc1-c1ccccc1C(=O)Nc1cccc(C(F)(F)F)c1", "efficacy": -3.31}, {"smiles": "COc1cccc(C(=O)Nc2ccccc2C(=O)Nc2cccc(C(F)(F)F)c2)c1", "Potency": "1880 nM (active)"}, {"smiles": "COc1ccccc1Nc1ccccc1C(=O)Nc1cccc(C(F)(F)F)c1", "Potency": "4710 nM (active)"}, {"smiles": "O=C(Nc1cccc(Cl)c1)c1ccccc1NC(=O)C1CCCCC1", "Potency": "3340 nM (active)"}, {"smiles": "COc1ccccc1C(=O)Nc1ccccc1C(=O)Nc1cccc(C(F)(F)F)c1", "Potency": "334 nM (active)"}, {"smiles": "CCOc1ccccc1C(=O)Nc1ccccc1C(=O)Nc1cccc(C(F)(F)F)c1", "Potency": "265 nM (active)"}, {"smiles": "O=C(Nc1cccc(SC(F)(F)F)c1)c1ccccc1NC(=O)C1CCCCC1", "Potency": "1880 nM (active)"}]}]}
